Sampled rows, rich in hits. Any-hit rate of the full collection: about 6.5%.
PMK inhibit = S. pneumoniae PMK inhibitors, primary screen, biochemical, mevalonate pathway, pilot trial included | phosphomevalonate kinase (Streptococcus pneumoniae D39) | hit rate 0.49% among 65,000 | AID 539, 2006 | inhibition, % at 10 µM | purified PMK, PK/LDH-coupled NADH absorbance 340 nm;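 active = top-ranked compounds by inhibition in the single 10 µM screen, taking a fixed number of the strongest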
Spn MK inh = S. pneumoniae MK inhibitors, primary screen, biochemical, PK/LDH-coupled NADH absorbance; purified MK, PK/LDH-coupled NADH absorbance 340 nm; inhibition, % at 10 µM; hit rate 0.48% among 65,000;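 active = ranked among the strongest by inhibition in the single 10 µM screen, a fixed top-ranked set picked for dose follow-up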
DPM-DC inhibit = S. pneumoniae DPM-DC inhibitors, primary screen, biochemical, PK/LDH-coupled NADH fluorescence; diphosphomevalonate decarboxylase (Streptococcus pneumoniae D39); purified DPM-DC; calls only at 10 µM; hit rate 0.49% among 65,000; AID 556, 2006;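 active = the 320 compounds with the highest percent inhibition in the single-dose primary screen, excluding strongly autofluorescent ones, cut at about 32% in these data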;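 note: kinetic rate of NADH fluorescence loss reporting ADP formed by the decarboxylase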
NADH enzymes = inhibitors of PK/LDH coupling enzymes, profiling panel, artefact control, biochemical, MLSMR library; coupled PK/LDH NADH assays, four targets; IC50, µM (top dose mostly 10 µM); hit rate 0.02% among 65,000; AID 774, 2007;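 active = single-dose screening hits from any of four coupled enzyme assays that gave an IC50 when retested across doses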;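 note: the DPM-DC format reads NADH fluorescence rather than 340 nm absorbance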
Fluor 339 460 = intrinsic fluorescence of library compounds, ex339/em460 – biochemical, MLSMR library, data from DPM-DC assay, artefact control, profiling panel; compound autofluorescence, ex339/em460 nm, NADH buffer; hits give high values; 1 = no-compound wells, NADH background; hit rate 5.5% among 65,000; fluorescence fold increase at 10 µM;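 active = at 10 µM, mean starting fluorescence two-fold or more over control wells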;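 note: signal is the first read of a kinetic run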
A340 absorber = compound light absorbance at 340 nm, profiling panel, artefact control, biochemical, MLSMR library, data from PS, PMK, MK assays; compound absorbance at 340 nm, fold over control; fold change at 10 µM; 65,000 tested, under 10 active; AID 708, 2007;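 active = at 10 µM dose, initial 340 nm absorbance at least 2 fold that of control wells; inactive = change under 2 fold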;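 note: initial absorbance extrapolated from kinetic A340 decline of NADH oxidation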
Large screens that a line does not name were inactive.

COc1ccc2[nH]c(=O)c(C(c3nnnn3C3CCCCC3)N3CCN(C)CC3)cc2c1 (configuration not stated)	Fluor 339 460 4.5 (not shown: DPM-DC inhibit)
Cc1cccc(-c2nc(C#N)c(NC3CCCCC3)o2)c1	Fluor 339 460 2.1
COc1ccc(CC(=O)N2CCOCC2)cc1OC	none
O=C(NCC1COc2ccccc2O1)C1CCN(S(=O)(=O)c2cccc3nsnc23)CC1 (configuration not stated)	none
COc1cc(-c2nnc(-c3ccncc3)o2)ccc1OCc1ccccc1	Fluor 339 460 2.4
COc1cc(CCC(=O)N2CCN(S(=O)(=O)c3ccc(C)c(C)c3)CC2)cc(OC)c1OC	none
Cc1ccccc1-c1nnc(-c2ccc(Br)cc2)o1	none
O=C(CN1CCN(c2ncccn2)CC1)NCCC1=CCCCC1	Spn MK inh 49.0
Nc1n[nH]c(-c2ccccc2)c1-c1ccccc1	none
CCOC(=O)c1ccc(CNC(=O)c2cc(C(C)(C)C)oc2C)o1	none
Cc1cc(NCCN2CCOCC2)n2ncc(-c3ccc(Cl)cc3)c2n1	Fluor 339 460 3.27 (not shown: DPM-DC inhibit)
NC(=O)c1c(C(F)(F)F)cc(-c2ccccc2)nc1NCCO	Fluor 339 460 3.74 (not shown: DPM-DC inhibit)
Cc1cc(C)cc(CC2CC(=O)N(c3nc(C)cc(C)n3)C2=O)c1 (configuration not stated)	PMK inhibit 25
COc1ccc2nc3c(cc2c1)c(NC(=O)C1CCCO1)nn3CC(C)C (configuration not stated)	Fluor 339 460 3.71 (not shown: DPM-DC inhibit)
COc1ccc(-c2nc(N3CCCC3)nc3nn4c(C)cc(C)nc4c23)cc1	Fluor 339 460 2.2
Cn1c(=O)c2c(-c3ccccc3)n3c4ccccc4ncc3c2n(C)c1=O	Fluor 339 460 3.9 (not shown: DPM-DC inhibit)
CCCc1cc(=O)[nH]c(SCC(=O)Nc2cc3c(cc2C(C)=O)OCO3)n1	Fluor 339 460 2.15
CCCn1c(=N)c(C(=O)NCc2ccc3c(c2)OCO3)cc2c(=O)n3cccc(C)c3nc21	Fluor 339 460 2.1
COc1ccc2nc3oc(C(=O)NC4CCN(Cc5ccccc5)CC4)cc3cc2c1	Fluor 339 460 3.4 (not shown: DPM-DC inhibit)
COc1ccc2cc(CN(C(=O)Nc3ccccc3)C3CCCC3)c(=O)[nH]c2c1	none
CCc1c(C)nc2cc(-c3cc(OC)cc(OC)c3)nn2c1N1CCCC1	none
Cc1c(NC(=O)C2CCN(S(=O)(=O)c3ccccc3)CC2)c(=O)n(-c2ccccc2)n1C	DPM-DC inhibit active
O=C(C1Cc2ccccc2CN1S(=O)(=O)c1cccs1)N1CCCCC1 (configuration not stated)	none
COc1ccc(CC(=O)Nc2ccc(-c3nc4cc(C)ccc4o3)c(O)c2)cc1OC	Fluor 339 460 2.2 (not shown: DPM-DC inhibit)
CCOC(=O)CSc1nc2c(c(=O)n(C)c(=O)n2C)n1CCCc1ccccc1	none
Cc1ccc(C2C3=C(CCCC3=O)Nc3nc(SCC(=O)NCc4ccco4)[nH]c(=O)c32)cc1 (configuration not stated)	Fluor 339 460 3.6
COc1ccccc1CNC(=O)C1CCN(S(=O)(=O)N2CC(C)CC(C)C2)CC1 (configuration not stated)	PMK inhibit 25
O=C(c1ccc(F)cc1)N1CCC(N2CCCCCC2)CC1	Spn MK inh 78.0, DPM-DC inhibit active
COc1ccc2[nH]c(=O)c(CN(C(=O)C3CCCO3)c3ccc(C)cc3)cc2c1 (configuration not stated)	Fluor 339 460 2.88
O=C(O)CCSc1nc2ccccc2s1	none
CC(C)(C)c1ccc(-c2nc(C#N)c(NCc3ccncc3)o2)cc1	none
Cc1ccc(NC(=O)CSc2nnc(CCCCCNC(=O)OC(C)(C)C)o2)c(C)c1	none
CC(C)C(NS(=O)(=O)c1ccc2c(c1)OCCO2)C(=O)NCCc1ccccn1 (configuration not stated)	none
O=C1CC(C(=O)Nc2ccccc2C(=O)O)C(c2ccccc2)O1 (configuration not stated)	none
Cc1cc(Nc2ccccc2)n(CCOC(=O)COc2ccccc2)n1	none
Cc1cc(-c2ccco2)c(C#N)c2nc3ccccc3n12	Fluor 339 460 2.2 (not shown: DPM-DC inhibit)
COc1ccc(-c2cc(N3CCCC3)n3ncnc3n2)cc1	none
COc1cccc2cc(C(=O)NCC3CCCO3)c(=O)oc12 (configuration not stated)	none
COC(=O)c1[nH]c2ccc(C)cc2c1NC(=O)CN1CCN(Cc2ccccc2)CC1	Fluor 339 460 2.92
Cc1c(NC(=O)C(C)N2CC(C)OC(C)C2)c(=O)n(-c2ccccc2)n1C (configuration not stated)	none
CCOc1ccccc1Nc1nc2ccccc2n2cnnc12	Fluor 339 460 2.1 (not shown: DPM-DC inhibit)
O=C(OCn1nnc2ccccc2c1=O)C1CCN(S(=O)(=O)c2cccs2)CC1	none
C=CCOC(=O)C1=C(C)NC(SCC(=O)NC(=O)OCC)=C(C#N)C1c1cccnc1 (configuration not stated)	Fluor 339 460 3.08
N#Cc1c(-c2ccco2)c2c([nH]c1=S)CCCC2	none
Cn1c(=O)oc2cc(S(=O)(=O)NCCC(=O)N3CCc4ccccc43)ccc21	none
Cc1cccc(NC(=O)C2CCCN2S(=O)(=O)c2cccc3cccnc23)c1 (configuration not stated)	none
Cc1ccc(CNC(=O)c2cc3c(=O)n4cccc(C)c4nc3n(CC3CCCO3)c2=N)cc1 (configuration not stated)	Fluor 339 460 4 (not shown: DPM-DC inhibit)
Cc1ccc(-c2nn(CC(=O)NCCN3CCOCC3)c(=O)c3ccccc23)cc1	none
COC(=O)CC(=O)CSc1nc(C)cc(C)c1C#N	Fluor 339 460 3.8 (not shown: DPM-DC inhibit)
COC(=O)c1ccccc1OC(=O)c1ccc(Br)o1	none
CCOC(=O)Nc1oc2ccccc2c(=O)c1CN1CCOCC1	Fluor 339 460 2.23
O=c1cc(-c2ccco2)nc(-c2cccs2)o1	none
COC(=O)c1oc2ccc(Br)cc2c1NC(=O)c1ccccc1	Fluor 339 460 3.2
Cc1ccc(OCc2nc(C#N)c(N3CCN(Cc4ccccc4)CC3)o2)cc1	none
c1ccc2c3c(cc(N4CCOCC4)c2c1)OC1(N2CCOCC2)CCCCC1O3 (configuration not stated)	Fluor 339 460 3.9 (not shown: DPM-DC inhibit)
COc1cc2nc(-c3cccs3)oc(=O)c2cc1OC	none
COc1ccccc1CNc1ncnc2nc[nH]c12	DPM-DC inhibit active
CCOC(=O)N1CCC(NC(=O)c2cccc3c2C(=O)N(c2ccc(OC)cc2)C3)CC1	none
CCN1CCN(C(c2ccccc2OC)c2nnnn2C2CCCCC2)CC1 (configuration not stated)	none
Cc1cccc(N(CC(=O)N2CCCC2)S(=O)(=O)c2ccccc2)c1	none
COc1ccc(OC)c(CN2CCN(c3ccccc3OC)CC2)c1	Spn MK inh 51.0
Cc1c(O)c(CN2CCCC2)cc2c1oc(=O)c1ccccc12	none

Compound activity (PubChem)
